These results are taken from ChEMBL document CHEMBL4513216, “Probing the Open Global Health Chemical Diversity Library for Multistage-Active Starting Points for Next-Generation Antimalarials” (ACS Infect Dis, 2020).

Screen size: about 69,000 compounds; about 8,600 (12%) showed an effect of 50% or more. This excerpt belongs to a sample that is enriched for strong results.

The assay has as its system Plasmodium berghei. In words: Screen against P. berghei liver stage (PbLuc), transformed with Luciferase, at 10uM. The format is functional, HepG2. Conditions: tested at 10 uM.
Turning to `O=C(c1cc(Cn2ccc3ccccc32)[nH]n1)N1CCCCC1CO` (configuration not stated), the INHIBITION is 13%.
The result for `Cc1noc(C)c1S(=O)(=O)NC(=O)COc1ccc2c(c1)CCC2` reads 45.3%; that for `Cn1c(C(=O)N2CCOCC2)nc2c1CCN(c1ncccn1)C2`, 14.2%; that for `NC(=O)N1CCC2(CC1)CN(c1ncccn1)CCO2`, 25.2%.
`O=C(CCc1ccsc1)NCC1CCN(C2CC2)C1` (configuration not stated): the INHIBITION is reported as 22.8%.
For the compound `CS(=O)(=O)NCC1CCCCN1C(=O)c1ccc(Br)s1` (configuration not stated), the INHIBITION is on record as -50.5%.
The result for `Clc1ccc(CNc2ccc(Cl)cn2)cc1` reads -151%; that for `CC1=CCN(C(=O)Nc2ccccc2N2CCOC2=O)CC1`, 32.5%; that for `Cc1ccnc(NCC2(N(C)C)CCOCC2)n1`, -24%.
The result for `Cc1ccc(CCN2CCC(N(C)Cc3noc(C4CC4)n3)C2)cc1` (configuration not stated) reads 27.9%; that for `N#Cc1cccc(OCCN2CCCC2C(=O)Nc2nccs2)c1` (configuration not stated), 44%.
Under `CCc1n[nH]c(C2CN(C(=O)CCc3cccs3)CCO2)n1` (configuration not stated) stands 51.3%; under `CN1CCN(c2ccc(F)cc2NC(=O)NCCn2ccnc2)CC1`, 37.9%.
Regarding `CNC(=O)[C@H]1C[C@@H]2CN(S(=O)(=O)c3ccc(C)cc3)C[C@@H]2N1C`, the INHIBITION came to -10.3%.
Under `COCc1noc(CN2CCCCC2CCc2cccs2)n1` (configuration not stated) stands 51.2%; under `CCOc1c(F)cccc1C(=O)N(c1cccnc1)C(C)C`, 55.1%; under `CC(C)(C(=O)NCC(=O)N1CCCC1)c1ccccc1F`, -36.4%.
The result for `c1cncc(COCc2nnc3n2CCN(Cc2ccco2)C3)c1` reads 53.4%; that for `COCCCNC(=O)C(C)n1cc(Br)cn1` (configuration not stated), -33.2%; that for `O=C(C1CC1)N1CCC[C@]2(C[C@@H](OCc3ccncc3)CO2)C1`, 10.5%.
Take `O=C(Nc1ccc(N2CCCC2)nc1)N1CCc2ccccc2C1`: the INHIBITION is 63.5%.
The result for `CC(C)CCNC(=O)c1csc(NC2CC2)n1` reads -70.8%.
Under `CSCC(C)(O)CNC(=O)c1cc(Br)ccc1Cl` (configuration not stated) stands 55.4%; under `Cc1cc(N2CCN(Cc3ccccc3)CC(O)C2)cc(C)n1` (configuration not stated), 36.8%.
The result for `CN(C)CCN1CC2(CCC1=O)CCN(C(=O)c1ccn(C)n1)CC2` reads 35.1%; that for `CC(C)n1ncc2c1NC(=O)CC21C(=O)Nc2c(Cl)ccc(Cl)c21` (configuration not stated), 73.6%.
Consider `Cc1csc(CN2CC(CO)Oc3ccccc32)n1` (configuration not stated), for which the INHIBITION is 24.3%.
Under `COCCNc1nc2c(c(N3CCn4nc(C)cc4C3)n1)CCNCC2` stands 27.6%; under `Cc1nc(N2CCCC2)nc2c1CN(C(=O)N(C)C)CC2`, 37.1%.
Take `CC(C)CCn1cc(C(C(=O)O)N2CCSCC2)cn1` (configuration not stated): the INHIBITION is on record as 17.6%.
The result for `CC(C)c1noc(CN2CCC(C3CCCCCN3S(C)(=O)=O)CC2)n1` (configuration not stated) reads 34%; that for `O=C(CCNC(=O)N1CCC(c2ccccc2)C1)N1CCCCC1` (configuration not stated), -24.5%.
As to `NCC1CN(C(=O)c2cccc(-n3cccn3)c2)CCO1` (configuration not stated), the INHIBITION is reported as 40.5%.
With `Cc1cc(NCCCOC(C)C)c2nncn2n1`, the INHIBITION is recorded as 13.4%.
The result for `CC(C)CCc1nc(CNCC2CN(C)CCO2)cs1` (configuration not stated) reads -21.9%; that for `Cc1ccc(C)c(C(C(=O)O)N2CCCN(Cc3ccccn3)CC2)c1` (configuration not stated), 0.139%; that for `c1cncc(OCc2noc3c2CN(Cc2ccoc2)CC3)c1`, -3.95%.
For the compound `Cc1cc(N2CCCC(c3[nH]ncc3Cc3ccccc3)C2)nc(N)n1` (configuration not stated), the INHIBITION is on record as 86.8%.
Under `CCNc1ccnc(NC2CCN(S(C)(=O)=O)CC2)n1` stands 72.3%; under `CCc1cc(=O)[nH]c(-c2ccc(NC(C)CN3CCOCC3)nc2)n1` (configuration not stated), -33.9%.
The result for `COCC1CCCCN1C(=O)c1cc(Cn2ccc3ccccc32)[nH]n1` (configuration not stated) reads -14.9%; that for `N#Cc1ccc(NC(=O)C2CSCN2)cc1` (configuration not stated), 39%.
The result for `Cn1ccc(C(=O)NCc2ccc(N3CCOCC3)nc2)cc1=O` reads -29.9%; that for `CNC(=O)[C@@]12CCO[C@@H]1CCN(Cc1scnc1C)C2`, 19%; that for `O=C(NCCO)c1sc2ncccc2c1C1CN(C2CCCC2)CCO1` (configuration not stated), -10.4%.
As to `COCC(=O)NCc1cc(=O)n2c(n1)CN(Cc1cccs1)CCC2`, the INHIBITION is on record as 25.8%.
The result for `O=C(Cc1ccon1)N1CCN(c2ccncc2Cl)CC1` reads 20.9%; that for `CCCNC(=O)C1CCN(Cc2csc(C(C)C)n2)CC1`, 42%.
Under `Cc1ccccc1CNC(=O)C1CCN(Cc2nccn2C)CC1` stands -17%; under `Cc1cc(CN2CCC(C3CCN(CCc4ccccc4)C3)CC2)[nH]n1` (configuration not stated), 11.9%.
The result for `Cc1ccc(C2CCCN2CC(=O)N(CCC#N)c2ccccc2)cc1` (configuration not stated) reads 62.8%; that for `Cc1cc(C)n(-c2nc(C(=O)NCCS(=O)(=O)N3CCCCC3)cs2)n1`, 0.696%.
In the case of `CCC(C)N(Cc1cnc(NCC(=O)O)nc1)Cc1ccsc1` (configuration not stated), the INHIBITION is given as 41.3%.
Under `Cc1ncnc2c1CCN(c1cc(C(F)(F)F)ncn1)CC2` stands -17%.
The result for `COc1cc(-n2ccnc2-c2ccc(C(=O)O)s2)ccc1NC(C)=O` reads 17.5%; that for `O=C(CO)N1CC2(CCN(c3ccccc3)C2)C1`, -34.6%; that for `CO[C@@H]1CC[C@H]2[C@H]1OCCN2CC1CC1`, 23.6%.
The result for `COCCC(=O)N1CCN(CC2CC2)c2nc(C)ccc2C1` reads -7.24%; that for `CCNC(=O)[C@@H]1C[C@@H](NC(=O)c2cc(C)on2)CN1Cc1ccccn1`, 54.8%; that for `CC(C)N1CCC2(CCN(C(=O)c3cccnc3)CC2)C1`, 15.4%.
Take `COc1cc(C(=O)NC(CC(=O)O)c2cccs2)cc(Cl)c1OC` (configuration not stated): the INHIBITION came to 18.6%.
The result for `COCCN1CCN(C(=O)C(c2cccc(F)c2)N(C)C)CC1` (configuration not stated) reads 41.5%; that for `CCC(=O)N1CCC(c2nc(C)c3c(n2)N(C)CCC3)CC1`, 34.1%.
For the compound `Cc1ncnc2c1CCN(C(=O)CN(C)C)CC2`, the INHIBITION is 46.7%.
Under `Cn1nccc1C(=O)N1C[C@@H]2CC[C@H](Oc3cccc(F)c3)[C@@H]2C1` stands 25.6%.
Under `O=C(CN1CCOCC1CC(=O)c1ccco1)NCc1ccccn1` (configuration not stated) stands 54.3%.
Under `CCn1cc(-n2cc3nc(N4CCC(C)CC4)[nH]cc-3c2=O)cn1` stands -85.9%; under `N#Cc1c(F)cccc1N1CCC(NS(=O)(=O)c2cccs2)CC1`, 24%.
`COCCN1CC2(CCCN(c3ncc(Cl)cc3F)C2)CCC1=O` (configuration not stated): the INHIBITION was determined as 78.5%.
Turning to `Cc1cnn(CCNCc2cc(-c3ccccc3)no2)c1`, the INHIBITION is on record as 20.4%.
The result for `CCc1ccc(CN2CCOC(Cc3cccc(F)c3)C2)nc1` (configuration not stated) reads 22%; that for `CCN(C)c1ncnc2c1CCN(C(=O)N(C)C)CC2`, -64.7%; that for `COCCN1CCc2c(cnc(-c3ccccc3)c2C(=O)O)C1`, 36.4%.
Under `Nc1nnnn1NCc1cccc(Cl)c1Cl` stands 61.5%; under `COc1ncccc1CN1CCC2(CC1)CC(OCC1CC1)CO2` (configuration not stated), 56.4%; under `CC(C)(C)NC(=O)C1CCCCN1Cc1nccn1CC(F)(F)F` (configuration not stated), 46.6%.
The result for `Cc1ccccc1C1CCCN1C(=O)CN1CC2(CCNCC2)OC1=O` (configuration not stated) reads 50.1%; that for `CSCCNC(=O)C1CCC(=O)N(C2CCCC2)C1` (configuration not stated), 17.9%; that for `CC(C)COC(C)C(=O)NCc1ccccc1` (configuration not stated), -10.1%.
`CC(C)c1noc(CCC(=O)NC2CCS(=O)(=O)C2)n1` (configuration not stated): the INHIBITION was determined as -12.2%.
The result for `Cc1cccc2c1OCCCC2NCc1nnc2n1CCCCC2` (configuration not stated) reads 86.8%; that for `CC(C)(CNC1CCCN(Cc2ccccn2)C1)CN1CCOCC1` (configuration not stated), 33%; that for `CN1CC(=O)N(c2ccsc2)CC12CCN(C(=O)c1ccccc1)C2` (configuration not stated), 45.5%.
The result for `COC(=O)c1sc2cccc(F)c2c1CNC(=O)C1CC1` reads 34.6%.
For the compound `Cc1nc(NCCSc2ccccn2)c2c(C)noc2n1`, the INHIBITION was determined as 13.5%.
The result for `CCC=C(C)C(=O)N1CSCC1C(=O)NC1=NCCS1` (configuration not stated) reads 7.58%; that for `Cc1ccc([C@H]2CN(CCO)C[C@@H]2NC(=O)CN2CCCCC2=O)o1`, 4.93%; that for `Cc1c(F)cccc1S(=O)(=O)N(C)CC(C)O` (configuration not stated), -37.6%.
Turning to `CC(C)n1ccnc1C1CCCN(c2ccccn2)C1` (configuration not stated), the INHIBITION turned out to be 24.6%.
Under `Cc1ccc2c(c1)C(NC1CC1)CC21CCNCC1` (configuration not stated) stands 42.1%; under `Cc1ccc(C(=O)NC2CCN(C(=O)Nc3ccccn3)CC2)o1`, -1.58%; under `Cc1ccccc1Cc1nc(CSc2nnc(N)n2C)no1`, 10.7%.
Under `Cn1cc(CCN2CCOC(CNc3cccnn3)C2)cn1` (configuration not stated) stands -33.7%; under `Cn1ncc(N2CCC(CNC(=O)[C@@H](N)c3ccccc3)CC2)cc1=O`, -12.4%; under `CCn1nc2c(cc1=O)CN(Cc1nc(-c3ccsc3)no1)CC2`, 7.7%.
As for `Cn1c(Cn2ccnc2)nnc1C1CCN(C(=O)c2ccccn2)CC1`, the INHIBITION came to 5.41%.
Turning to `COc1ccccc1Cc1cc(O)nc(NC(C)CN(C)C)n1` (configuration not stated), the INHIBITION is on record as 9.63%.
Under `Cc1cc(Oc2ccccc2)nc(C2CCN(CCO)CC2)n1` stands 24.15%; under `Cn1nnc2c1C(COCc1ccccn1)CN(C(=O)c1ccsc1)C2` (configuration not stated), 1.9%.
Under `CNC(=O)c1ccc(CN(C(C)C)C(C)C)o1` stands 47.9%; under `CC(=O)N1CCCN(C(=O)Nc2ccccc2N2CCOC2=O)CC1`, 1.37%; under `Cc1oc(C(C)C)cc1C(=O)N1CCN(c2cnn(C)c(=O)c2)CC1`, 51.1%.
The result for `CC(CCc1ccc(O)cc1)NC1CCN(C(=O)C(C)C)CC1` (configuration not stated) reads 42.1%; that for `O=C(c1ccco1)N(CC(F)(F)F)C1CCOCC1`, 61.3%.
Consider `Cc1ccc2nc(CNCCCN3CCCC3=O)cc(O)c2c1`, for which the INHIBITION is 31.7%.
Under `CCC(C)(C)NC(=O)c1ncn2c1CN(C)S(=O)(=O)c1ccccc1-2` stands 47.4%; under `Cc1ccc(F)c(NC(=O)CCC(=O)N(C)Cc2nc(C)c[nH]2)c1`, 53.9%.
